In PubChem BioAssay (EPA / NIEHS) one finds outcome and AC50 data, which are given here for 40 compounds.

Active and inactive are the calls of the source. The calls were made as follows: active = hit-call score of the fitted dose curve at least 0.9, where 1 is the maximum; inactive = score below 0.9.

Read-out in this experiment: Cyclin Dependent Kinase Inhibitor 1A (CDKN1A), CDKN1A (gene 1026)
The experiment in a line: LTEA_HepaRG_CDKN1A: Life Technologies and Expression Analysis (LTEA) Assay for Cyclin Dependent Kinase Inhibitor 1A (CDKN1A) using HepaRG (AID 2283450). Conditions: mRNA level, 48 h; actives raise or lower the signal. The method, then: LTEA_HepaRG is a cell based, multiplexed-readout assay that uses HepaRG, a human liver cell line, with measurements taken at 48 hours after chemical dosing on a 96-well plate.LTEA_HepaRG_CDKN1A is one of 102 assay component(s) measured in the LTEA HepaRG cell culture assay. It is a marker of Cell proliferation, survival, death.Data from the assay component LTEA_HepaRG_CDKN1A was analyzed into 1 endpoint. This assay endpoint, LTEA_HepaRG_CDKN1A, was analyzed with bidirectional fitting relative to DMSO as the negative control and baseline of activity. Using a type of inducible reporter, measures of mRNA induction for gain or loss-of-signal activity can be used to understand regulation of transcription factor activity. To generalize the intended target to other relatable targets, this assay endpoint is annotated to the cell cycle intended target family, where the subfamily is Cell proliferation, survival, death.
A total of 1060 chemcials from the ToxCast library were tested in eight-point concentration-response experiments. Cell culture and cytotoxicity assays were conducted at Thermo Fisher Scientific's Custom Services facility (Madison, WI). A single lot of human HepaRG cells (Thermo Fisher Scientific, Frederick, MD) was used for the cell culture experiments. 96-well format collagen type I coated plates of human HepaRG cells were prepared using established methods. Briefly, cryopreserved HepaRG cells were thawed, plated at a density of approximately 100,000 cells/well in HepaRG Thaw, Plate, and General Purpose media (HPRG770, Thermo Fisher Scientific), and incubated for 48 hours. 0.5% DMSO was selected as vehicle control to balance the requisite need of DMSO in HepaRG cultures to maintain differentiation (for example, baseline metabolism, proportions of hepatocytes vs. cholangiocytes), while enabling further hepatic receptor pathway activation (for example, PXR and CAR) in response to chemical exposure. 48 hours after plating, the culture medium was replaced with HepaRG Serum-Free Incudtion Media. Cells were exposed to each test chemical in duplicate and maintained in CO2 incubators for another 48 hours. Chemical plates were thawed to room temperature and 200x concentrations of treatment groups were prepared. 8-point conentration-reponse curves were made with the highest exposure at 100 uM, followed by half-log dilutions, all in 0.5% DMSO. Each test plate contained variouse controls, induction positive controls (1mM phenobarbital), cytotoxicity positive controls ([…] aflatoxin B1), vehicle controls (0.5% DMSO), and total lysis controls (0.5% DMSO). Cell morphology images were taken using an Essen IncuCyte FLR automated microscope, with six 96-well plates imaged in about 24 minutes. Images were captured and exported and JPEG files. Spent culture media was transfered to black-well plates for the LDH assay, and remaining media was sorted at -80 C for later use. Cells were treated with RLT buffer and frozen until shipped for gene expression analysis. Total RNA was isolated from the cell suspension in 75 uL of Buffer RLT (Qiagen, Germantown, MD 20874) by Quintiles/Expression Analysis (Durham, NC) using a custom isolation procedure. Total RNA from each plate well was transferred to a preamplification plate. Fluidigm's 96.96 Dynamic ArrayTM (Fluidigm, Amsterdam, the Netherlands) technology was used for gene expression analyses by quantitative reverse transcription polymerase chain reaction (qRT-PCR, performed by Quintiles/Expression Analysis, Durham, NC)89. Standard TaqManTM Assays (Applied Biosystems/ThermoFisher Scientific, Foster City, CA) were used to assess the expression of 93 genes selected based on their selectivity and sensitivity to important hepatic receptors known to be modulated by environmental chemicals; importance in human hepatocyte functionality; and hepatotoxicity. […]
For `COP(=S)(OC)SCn1nnc2ccccc2c1=O`, the compound was called inactive.

For `COc1cc(Cl)c(OC)cc1Cl`, the call was inactive.

As for `CS(=O)(=O)c1cc(C(F)(F)F)ccc1C(=O)c1cnoc1C1CC1`, the result was inactive.

As for `CCOc1nc(C(Cl)(Cl)Cl)ns1`, the compound was called inactive.

On to `COC(=O)NS(=O)(=O)c1ccc(N)cc1`, for which the result was inactive.

Regarding `Cc1cnc(C2=NC(C)(C(C)C)C(=O)N2)c(C(=O)O)c1` (stereo not given), the outcome was inactive.

Turning to `CC1(C)C(C(=O)OC(C#N)c2cccc(Oc3ccccc3)c2)C1(C)C` (stereo not given), the compound was classed as inactive.

In the case of `CCOP(=O)(OCC)Oc1nc(Cl)c(Cl)cc1Cl`, the compound was classed as inactive.

Take `O=c1n(Cl)c(=O)n(Cl)c(=O)n1Cl`: the compound was classed as inactive.

On to `N#Cc1c[nH]cc1-c1cccc2c1OC(F)(F)O2`, for which the call was inactive.

For the compound `CNC(=O)N(C)c1nnc(C(C)(C)C)s1`, the compound was called inactive.

Take `COc1cc(OC)nc(NC(=O)NS(=O)(=O)c2ncccc2OCC(F)(F)F)n1`: the result was inactive.

Consider `CCOP(=S)(OCC)Oc1nc(Cl)n(C(C)C)n1`, for which the result was inactive.

As for `CCN(CC)C(=O)C(C)Oc1cccc2ccccc12` (stereo not given), the call was inactive.

As for `CC1(C)C(C=C(Cl)Cl)C1C(=O)OC(C#N)c1cccc(Oc2ccccc2)c1` (stereo not given), the outcome was inactive.

For the compound `CCNC(=O)NC(=O)C(C#N)=NOC`, the compound was called inactive.

As for `CSC(=O)c1c(C(F)F)nc(C(F)(F)F)c(C(=O)SC)c1CC(C)C`, the result was inactive.

For the compound `N#CN=C1SCCN1Cc1ccc(Cl)nc1`, the compound was classed as inactive.

As for `CCCC(=NOCC)C1=C(O)CC(CC(C)SCC)CC1=O` (stereo not given), the compound was classed as inactive.

`CCSC(=O)N1CCCCCC1`: the compound was called inactive.

For the compound `OC(c1ccc(Cl)cc1)(c1ccc(Cl)cc1)C(Cl)(Cl)Cl`, the half-maximal activity concentration (AC50) is 83.7 µM (active).

Turning to `Cc1cc(C)nc(Nc2ccccc2)n1`, the outcome was inactive.

As for `CC(C)NC(=O)N1CC(=O)N(c2cc(Cl)cc(Cl)c2)C1=O`, the compound was classed as inactive.

Turning to `CC1(C)CCC(=Cc2ccc(Cl)cc2)C1(O)Cn1cncn1` (stereo not given), the compound was classed as inactive.

Take `CCCCC(O)(Cn1cncn1)c1ccc(Cl)cc1Cl` (stereo not given): the AC50 is 35.4 µM (active).

As for `CCOc1nc(F)cc2nc(S(=O)(=O)Nc3c(Cl)cccc3Cl)nn12`, the result was inactive.

With `Nc1cnn(-c2ccccc2)c(=O)c1Cl`, the outcome was inactive.

For the compound `O=P(O)(O)CCCl`, the AC50 is 0.373 µM (active).

In the case of `CC(C)N1C(=O)c2ccccc2NS1(=O)=O`, the outcome was inactive.

On to `CC(C)Oc1cccc(NC(=O)c2ccccc2C(F)(F)F)c1`, for which the compound was called inactive.

For `O=C(Nc1ccccc1-c1ccc(Cl)cc1)c1cccnc1Cl`, the compound was called inactive.

Regarding `COP(=O)(OC)O/C(C)=C/C(=O)N(C)C`, the call was inactive.

For `COP(=S)(OC)Oc1ccc([N+](=O)[O-])c(C)c1`, the compound was called inactive.

On to `Nc1c(Cl)c(F)nc(OCC(=O)O)c1Cl`, for which the outcome was inactive.

For the compound `Nc1c(Cl)c(Cl)nc(C(=O)O)c1Cl`, the compound was classed as inactive.

For the compound `O=C1C2CC=CCC2C(=O)N1SC(Cl)(Cl)Cl` (stereo not given), the call was inactive.

As for `CS(=O)(=O)c1ccc(C(=O)C2C(=O)CCCC2=O)c([N+](=O)[O-])c1`, the call was inactive.

Take `CCC(C)n1c(=O)[nH]c(C)c(Br)c1=O` (stereo not given): the compound was classed as inactive.

With `Cc1ccc(N=CN(C)C=Nc2ccc(C)cc2C)c(C)c1`, the compound was called inactive.

Take `CC(C)=CC1C(C(=O)OCc2coc(Cc3ccccc3)c2)C1(C)C` (stereo not given): the outcome was inactive.

As usually defined, the AC50 is the concentration at which the activity in the assay is half-maximal.
